This passage reports growth results from PubChem BioAssay (NCI).

Among the test systems are HCT-15 colon; HT29 colon; SNB-75 CNS; SNB-19 CNS; U251 CNS; PC-3 prostate; SK-MEL-5 melanoma; UACC-62 melanoma; LOX IMVI melanoma; SK-MEL-28 melanoma; SN12C renal; UO-31 renal; TK-10 renal; ACHN renal; CAKI-1 renal; A498 renal; CCRF-CEM leukemia; MOLT-4 leukemia; SK-MEL-2 melanoma; EKVX NSCLC.
Assay in all cases: NCI-60 one-dose screen, 48 h (100 = growth as untreated, 0 = no growth, -100 = all killed)
Common to all, as to details: 10 µM unless noted

The panel holds about 83,000 compounds, 20% with a hit somewhere; the sample as a whole holds those more often.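 The endpoint reported here, percent growth, reads 100 for growth as untreated, 0 for no net growth and -100 for all cells dead.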 Unmarked numbers belong to inactive results. Active and inactive are the calls of the source. Rule for the calls: active = growth percent below 10; inactive = the rest.

As for `Cn1cc(-c2csc(-c3cn(C)c4ncccc34)n2)c2ccccc21`, the growth is 26.5% with HCT-15 colon; 6.11% (active) in the experiment with HT29 colon; -4.48% (active) in the experiment with SNB-75 CNS; 42.4% in the experiment on SNB-19 CNS; 25.1% in the experiment with U251 CNS; 35.7% in the experiment on PC-3 prostate. The growth with SK-MEL-5 melanoma is 32.6%; with UACC-62 melanoma, 47%; with LOX IMVI melanoma, 36.8%; with SK-MEL-28 melanoma, 61.4%; with SN12C renal, 56.4%; in the experiment on UO-31 renal it was 51.2%. Further, the growth in the experiment on TK-10 renal is 50.3%; with ACHN renal it was 57.4%; with CAKI-1 renal, 35.1%; in the experiment on A498 renal, -0.625% (active); with CCRF-CEM leukemia, 10.1%; in the experiment with MOLT-4 leukemia it was 14.6%.
As to `CC1=C(NCCN2CCCC2)C(=O)c2c(OCc3cccc(Cl)c3)cccc2C1=O`, the growth in the experiment with HCT-15 colon is 57.1%; in the experiment on HT29 colon it was 26.1%; in the experiment with SNB-75 CNS, 75.1%; in the experiment with SNB-19 CNS, 99.4%; with U251 CNS, 61.7%; in the experiment with PC-3 prostate it was 69.9%. In addition, the growth with SK-MEL-5 melanoma was 67.1%; with UACC-62 melanoma, 93.7%; with LOX IMVI melanoma, 36.1%; in the experiment with SK-MEL-28 melanoma, -8.01% (active); in the experiment on SN12C renal, 75.2%; in the experiment on UO-31 renal, 52.7%. Further, the growth in the experiment with TK-10 renal is 74.1%; in the experiment on ACHN renal, 89.1%; in the experiment on CAKI-1 renal, 53.7%; with A498 renal it was 47.4%; in the experiment on CCRF-CEM leukemia it was 54.9%; with MOLT-4 leukemia, 51.5%.
For the compound `COc1ccc2nc3cc(Cl)ccc3c(N3CCN(c4ccnc(N5CCN(C)CC5)n4)CC3)c2c1`, the growth with HCT-15 colon was -23.2% (active); in the experiment with HT29 colon it was -69.4% (active); with SNB-75 CNS, 90.6%; in the experiment with SNB-19 CNS it was 94.5%; in the experiment on U251 CNS, 46.1%; in the experiment with PC-3 prostate, 63.4%. The growth with SK-MEL-5 melanoma is 84.7%; in the experiment with UACC-62 melanoma, 94.1%; in the experiment on LOX IMVI melanoma it was -62.5% (active); in the experiment on SK-MEL-28 melanoma, 28.7%; in the experiment with SN12C renal, 36.9%; in the experiment on UO-31 renal, 51.2%. The growth in the experiment on TK-10 renal is 8.16% (active); in the experiment on ACHN renal, 36.9%; with CAKI-1 renal, 49.7%; in the experiment with A498 renal, 68.1%; with CCRF-CEM leukemia, -27.9% (active); in the experiment on MOLT-4 leukemia, -24% (active).
On to `O=C1C[C@H](N2C(=O)c3ccccc3S2(=O)=O)C2CO[C@@H]1O2`, for which the growth in the experiment with HCT-15 colon was 59.6%; with HT29 colon, 70.4%; with SNB-75 CNS, 91.3%; with SNB-19 CNS, 106%; with U251 CNS, 93.3%; in the experiment with PC-3 prostate, 99.7%. Further, the growth is 96.2% in the experiment on SK-MEL-5 melanoma; 100% with UACC-62 melanoma; 18.9% in the experiment with LOX IMVI melanoma; 66.1% in the experiment on SK-MEL-28 melanoma; 91.8% in the experiment with SN12C renal; 63.7% with UO-31 renal. Also, the growth in the experiment with TK-10 renal was 92.4%; in the experiment on ACHN renal, 78.2%; in the experiment on CAKI-1 renal, -80.1% (active); in the experiment with A498 renal, 93.9%; in the experiment with CCRF-CEM leukemia, 4.58% (active); with MOLT-4 leukemia, 79%.
Take `COc1cnc2c(c1)C(=O)c1c-2n(CCCBr)c(=O)c2cc([N+](=O)[O-])ccc12`: the growth in the experiment on HCT-15 colon was 20.7%; in the experiment on HT29 colon it was 0.984% (active); in the experiment with SNB-75 CNS, 13.5%; with SNB-19 CNS, 22.3%; in the experiment with U251 CNS it was -22.4% (active); with PC-3 prostate it was 4.1% (active). For the same compound, the growth in the experiment on SK-MEL-5 melanoma is -82.6% (active); in the experiment on UACC-62 melanoma it was -62.3% (active); in the experiment with SK-MEL-28 melanoma it was 16.3%; in the experiment with SK-MEL-2 melanoma, 6.39% (active); in the experiment on EKVX NSCLC it was 34.2%; in the experiment on SN12C renal it was -15.3% (active). The growth was -10.8% (active) in the experiment with UO-31 renal; 36.5% in the experiment on TK-10 renal; 3.87% (active) in the experiment on ACHN renal; 2.8% (active) in the experiment with CAKI-1 renal; -29.8% (active) with A498 renal; 8.19% (active) in the experiment on CCRF-CEM leukemia. Moreover, the growth in the experiment with MOLT-4 leukemia is 7.84% (active).
With `CS(=O)CCCCCN=C=S` (configuration not stated), the growth with HCT-15 colon was -16.9% (active); in the experiment with HT29 colon, -13.3% (active); in the experiment with SNB-75 CNS, 29.5%; in the experiment with SNB-19 CNS it was 28%; with U251 CNS, 9.01% (active); with PC-3 prostate it was 32.4%. Besides, the growth in the experiment on SK-MEL-5 melanoma was 12.1%; in the experiment on UACC-62 melanoma, -8.14% (active); in the experiment with LOX IMVI melanoma it was -38.7% (active); in the experiment with SK-MEL-28 melanoma, 6.92% (active); with SK-MEL-2 melanoma, 6.73% (active); in the experiment on SN12C renal, -17% (active). Besides, the growth is 1.81% (active) with UO-31 renal; -27.7% (active) in the experiment on TK-10 renal; -45.5% (active) in the experiment with ACHN renal; -15.3% (active) with CAKI-1 renal; -25.9% (active) in the experiment with A498 renal; -7.32% (active) in the experiment with CCRF-CEM leukemia. Also, the growth with MOLT-4 leukemia is -13% (active).
For the compound `COc1ncc(-c2ccc3ncnc(Nc4cccc(Cl)c4)c3c2)cc1NS(C)(=O)=O`, the growth in the experiment with HCT-15 colon is 30.8%; with HT29 colon, 22.3%; in the experiment with SNB-75 CNS it was 9.09% (active); with SNB-19 CNS, 37.6%; with U251 CNS it was 46.8%; in the experiment with PC-3 prostate, 25.9%. In addition, the growth was 23.3% with SK-MEL-5 melanoma; 19.1% with UACC-62 melanoma; 35.3% with LOX IMVI melanoma; 32% with SK-MEL-2 melanoma; 12.1% with EKVX NSCLC; 29.1% in the experiment on SN12C renal. The growth is 8.8% (active) in the experiment on UO-31 renal; -11.1% (active) in the experiment on TK-10 renal; 14.9% with CAKI-1 renal; 0.974% (active) in the experiment on A498 renal; 32.5% in the experiment with CCRF-CEM leukemia; -6.32% (active) in the experiment with MOLT-4 leukemia.
For `CS(CCCCN=C=S)=NC(=O)c1c(F)c(F)c(F)c(F)c1F` (configuration not stated), the growth is 37.3% in the experiment with HCT-15 colon; 57.6% in the experiment on HT29 colon; 74.3% in the experiment with SNB-75 CNS; 91.9% in the experiment with SNB-19 CNS; 80.3% with U251 CNS; 95.8% in the experiment on PC-3 prostate. The growth is 96.1% with SK-MEL-5 melanoma; 51.9% with UACC-62 melanoma; 28.3% with LOX IMVI melanoma; 85.9% in the experiment with SK-MEL-28 melanoma; 94.2% in the experiment with SK-MEL-2 melanoma; 61.1% in the experiment on SN12C renal. Further, the growth with UO-31 renal was 59.6%; in the experiment with TK-10 renal it was 66.6%; in the experiment on ACHN renal it was 52.4%; with CAKI-1 renal, 71.3%; in the experiment with A498 renal, 112%; in the experiment on CCRF-CEM leukemia, 36.8%. Further, in the experiment on MOLT-4 leukemia, the growth is 66.2%.
